Data on 29 molecules can be found in the supplement of paper PMC7724964.

Experiment [1] deals with DYNLL1 1-89 Dynein_light (domain begin residue: 1, domain end residue: 89), P63167. As to the kind of experiment: phage ELISA signal ratio (GST-PRM binding over GST background); higher = stronger binding of peptide-phage to the PRM. A digest of the protocol:
(§1)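 Each value is the phage ELISA signal on the glutathione S-transferase (GST)-domain fusion divided by the signal on GST alone. Human peptide recognition domains were expressed in 96-well plates, fused to the C-terminus of GST, and selected against an M13 phage library carrying randomized, cysteine-free, glycine-flanked hexadecapeptides on the gene-8 major coat protein. After five selection rounds, approximately 48 individual clones from rounds 4 and 5 were tested by phage ELISA, and positive clones were sequenced.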
(ELISA stands for enzyme-linked immunosorbent assay.)

Experiment [2] has as its target T1, DYNLL2 1-89 Dynein_light (domain begin residue: 1, domain end residue: 89), Q96FJ2.
T1 chain: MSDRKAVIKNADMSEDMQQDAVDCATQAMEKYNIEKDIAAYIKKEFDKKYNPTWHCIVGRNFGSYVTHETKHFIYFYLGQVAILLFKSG
The experiment is described as above. A digest of the protocol:
as §1

DYNLL1 1-89 Dynein_light (domain begin residue: 1, domain end residue: 89), P63167, sequence (P63167 whole entry, the tested form may be a part): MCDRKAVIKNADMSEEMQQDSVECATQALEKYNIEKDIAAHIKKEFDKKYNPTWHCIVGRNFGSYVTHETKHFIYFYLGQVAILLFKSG

For the molecule SQTDWYDELFSQLVVT, in experiment [1], the “phage ELISA signal ratio” value was 27.9.

Turning to TQTEEYMQMLWPYQDV, the “phage ELISA signal ratio” value in experiment [1] is 21.3. Same read-out and setting: the figure for TQTEDWPQRESQPNWM is 25.2; for SQTEPMPLWSRDAEVT it is 23.1. In the case of VTVGTQWDGFHVDAPI, in experiment [1], the “phage ELISA signal ratio” value came out at 19.6.

Take EMWTQTTSYDFLQMQG: in experiment [1], the “phage ELISA signal ratio” value was 20.7. On the same count and under the same terms, the figure for VDMGTQTEASLLRYSV is 33.5; for TQTDMNFWHSPWVELV it is 24.8.

Turning to TQTLAWDWYYEFPEMI, the “phage ELISA signal ratio” value in experiment [1] is 24.5. As for QQTDDWHVAETGIWLA, the “phage ELISA signal ratio” value in experiment [2] came out at 13.9. Regarding TQTEYWVIDMPDWMTI, in experiment [1], the “phage ELISA signal ratio” value worked out at 21.2.

Turning to SQTPDEWDWQPGAWIT, the “phage ELISA signal ratio” value in experiment [1] worked out at 19.7. On the same count and under the same terms, the figure for SQTDPTYWFPWEDKWN is 28.8.

Turning to TQTDAWEMTMLAQQAV, in experiment [1], the “phage ELISA signal ratio” value was determined as 25.2. On the same count and under the same terms, the result for TQTDESMWLWHWPEDH reads 29.4. As for TQTPYDWLYPAATYLT, the “phage ELISA signal ratio” value in experiment [1] is 28. Turning to ISVGTQTDWTEPPQMG, the “phage ELISA signal ratio” value in experiment [1] amounted to 29.1. TQTEFPWEDARLPKQE: the “phage ELISA signal ratio” value in experiment [1] amounted to 28.7. Same read-out and setting: the result for KDFGTQVDFDILHEEE reads 27.5; that for MATQTDWNWGFLQEME, 29.1. Consider TQTDLMGDHWPQHKMT, for which the “phage ELISA signal ratio” value in experiment [1] turned out to be 24.5. The same measure, in the same setting: the result for MSLGTQTDWQEPMWWL reads 26.8. The same measure, in the same setting: the result for LREMGTQTGEMITDYV reads 25.8; that for VQTDWMDWWMPDPFNA, 23.6.

In the case of TQTEWLWNWGESAHML, in experiment [1], the “phage ELISA signal ratio” value is 29.8. Still for that read-out and setting: the result for TQTEPAWGETGEMTAI reads 26; that for GTQTDDTMVYFPREQR, 22.8.

Take SPTEWVWNWGENAQML: the “phage ELISA signal ratio” value in experiment [1] is 24.1. The same measure, in the same setting: the result for TQTGESEMYFWNHMPK reads 22.7.
